These results are taken from PubChem BioAssay (Tox21).

“And” between values parts separate entries of the source, which are not always exact repeats. Equal entries are not always repeated. A number with no mark means an inactive call. Results filed as inconclusive are left out. The source made the active and inactive calls. Unless noted, calls come from the whole dose curve; as a rule, active = well fitted curve in the direction sought with a large enough effect in the repeat runs; inconclusive = weak or mixed curves; inactive = no such curve, though single readings can be large; an effect the other way counts as inactive or inconclusive.

Test [1] in a line: qHTS assay to identify small molecule agonists of the estrogen receptor alpha (ER-alpha) signaling pathway in the presence of an antagonist - cell viability counter screen (AID 1259386). Note: series mostly up to about 92 µM; nearly all actives have a fitted effect of over 30% in size. Summed up: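 Read-out: CellTiter-Fluor fluorescence after 1hr reagent incubation, measured in the same wells as the luciferase readout. VM7Luc4E2 cells were exposed to 15 compound concentrations with 10.0nM ICI-182,780 for 22hr at 37C.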

Test [2] has as its target Progesterone receptor (Homo sapiens) (UniProt P06401). Kind of test: qHTS assay to identify small molecule agonists of the progesterone receptor (PR) signaling pathway (AID 1346784; calls by dose curve; note: nearly all actives have a fitted effect of over 30% in size). The procedure, abridged: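 PR-UAS-bla HEK 293T cells carrying a UAS-driven beta-lactamase reporter were seeded in medium with 2% charcoal-stripped FBS, preincubated 6 hr at 37C, then exposed to compounds in DMSO for 16 hr; agonism was read by LiveBLAzer B/G FRET fluorescence.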

The target is the same in test [3]. Kind of test: qHTS assay to identify small molecule antagonists of the progesterone receptor (PR) signaling pathway (AID 1346795; active = well fitted inhibition curve with a large enough effect in the signal ratio in the repeat runs, not every such curve was filed as active; the % refers to the signal ratio). The procedure, abridged: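 PR-UAS-bla HEK293T cells carrying a UAS-driven beta-lactamase reporter were plated in medium with 2% charcoal-stripped FBS and rested 6 hr at 37C. Compounds were added with 1 nM R5020 (final) for 16 hr, then FRET substrate loaded 2 hr at room temperature.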

A short description of test [4]: qHTS assay to identify small molecule agonists of the progesterone receptor (PR) signaling pathway - cell viability counter screen (AID 1346799; calls by dose curve; note: nearly all actives have a fitted effect of over 45% in size). The procedure, abridged:
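PR-UAS-bla HEK293T cells, 3,000 per well in medium with 2% charcoal-stripped FBS, were preincubated 6 hr at 37C, then exposed to compounds for 16 hr; viability was read as CellTiter-Glo luminescence after 30 min at room temperature.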

Test [5] in a line: qHTS assay to identify small molecule antagonists of the TGF-beta/Smad signaling pathway - cell viability counter screen (AID 1346824). Note: nearly all actives have a fitted effect of over 50% in size. Summed up:
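Cytotoxicity counter-screen run in the same wells as the beta-lactamase Smad reporter read: CellTiter-Glo luminescence after 30 min at room temperature. HEK 293T SBE-bla cells had 5 hr compound exposure at 37 C with TGF-beta1 (0.25 ng/mL stock).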

A short description of test [6]: qHTS assay to identify small molecule agonists of the TGF-beta/Smad signaling pathway - cell viability counter screen (AID 1346829). Note: top concentration of the series differs between compounds; nearly all actives have a fitted effect of over 45% in size. Summed up:
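SBE-bla HEK 293T cells plated overnight, compound exposure 5 hr at 37 C. Viability read in the same wells by CellTiter-Glo luminescence after 30 min at room temperature, following the beta-lactamase read.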

The nature of test [7]: qHTS assay to identify small molecule agonists of the TGF-beta/Smad signaling pathway (AID 1346859; active = well fitted activation curve with a large enough effect in the signal ratio in the repeat runs, not every such curve was filed as active; the % refers to the signal ratio; note: series mostly up to about 77 µM). The procedure, abridged: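 HEK 293T cells stably carrying a beta-lactamase reporter driven by the Smad binding element were seeded overnight, exposed to DMSO-dissolved compounds for 5 hr at 37 C, 5% CO2, then loaded with FRET substrate for 2 hr at room temperature.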
For test [8], the target named is Thyrotropin-releasing hormone receptor (Homo sapiens) (UniProt P34981). Kind of test: qHTS assay to identify small molecule antagonists of the thyrotropin-releasing hormone receptor (TRHR) signaling pathway (AID 1346877; active = well fitted inhibition curve with a large enough effect in the repeat runs, not every such curve was filed as active; note: series mostly up to about 51 µM). The procedure, abridged: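 HEK293/TRHR cells, 18 h, 37 °C; Ca2+ dye 2 h; cpd 5 min RT; TRH 1 nM final; fluorescence read 3 min, 1 s intervals; 15 concs, triplicate.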
Thyrotropin-releasing hormone receptor (Homo sapiens), sequence (P34981 whole entry, looked up): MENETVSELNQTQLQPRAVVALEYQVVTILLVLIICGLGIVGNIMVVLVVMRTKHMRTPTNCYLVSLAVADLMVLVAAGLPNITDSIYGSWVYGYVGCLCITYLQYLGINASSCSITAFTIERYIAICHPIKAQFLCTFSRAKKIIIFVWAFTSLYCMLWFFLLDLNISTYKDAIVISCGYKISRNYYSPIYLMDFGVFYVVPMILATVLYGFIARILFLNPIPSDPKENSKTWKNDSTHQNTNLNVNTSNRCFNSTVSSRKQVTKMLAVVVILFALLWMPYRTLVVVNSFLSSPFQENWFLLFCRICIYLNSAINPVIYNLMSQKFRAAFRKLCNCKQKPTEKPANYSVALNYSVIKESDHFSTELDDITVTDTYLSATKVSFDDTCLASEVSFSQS

For test [9] the target is unchanged. Kind of test: qHTS assay to identify small molecule agonists of the thyrotropin-releasing hormone receptor (TRHR) signaling pathway (AID 1346891; calls by dose curve; note: series mostly up to about 58 µM). Summed up:
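TRHR-expressing HEK293 cells were plated 18 h at 37 °C/5% CO2, loaded with calcium dye 2 h at 37 °C, then given compound in DMSO; fluorescence was read kinetically for 3 min at 1 s intervals.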

A short description of test [10]: Human pregnane X receptor (PXR) small molecule agonists, qHTS cell viability counter screen (AID 1346977). Note: nearly all actives have a fitted effect of over 50% in size. The procedure, abridged:
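PXR-Luc HepG2 cells in medium with 5% charcoal-stripped FBS were pre-incubated 5hr, then exposed to compounds for 24hr at 37C. Viability was read in the same wells by CellTiter-Fluor fluorescence, reagent added after 23hr with a 1hr incubation.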

Test [11] is described as follows: Caspase-3/7 induction in HepG2 cells by small molecules, qHTS assay (AID 1346978). Note: nearly all actives have a fitted effect of over 15% in size. Summed up: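 Caspase-3/7 induction was measured by Caspase-Glo 3/7 luminescence (30 min, room temperature) after a 17 hr compound exposure of wild-type HepG2 cells seeded at 2,000 per well and pre-incubated 5 hr.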
Test [12] is described as follows: Caspase-3/7 induction in CHO-K1 cells by small molecules, qHTS cell viability counter screen (AID 1346979). Note: nearly all actives have a fitted effect of over 35% in size. The procedure, abridged: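 Wild-type CHO-K1 cells were seeded at 1,500 per well, rested 5hr at 37 C, then exposed to compounds in DMSO. After 16hr, CellTiter-Fluor reagent was added and fluorescence read 1hr later as the viability measure.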
Test [13] is described as follows: Caspase-3/7 induction in CHO-K1 cells by small molecules, qHTS assay (AID 1346980). Note: nearly all actives have a fitted effect of over 15% in size. Summed up: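 Luminescent Caspase-Glo 3/7 read (30min, room temperature) quantified apoptosis induction. Cells were wild-type CHO-K1, treated with compound for 17hr at 37 C and 5% CO2.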
Test [14] in a line: Caspase-3/7 induction in HepG2 cells by small molecules, qHTS cell viability counter screen (AID 1346981). Note: series mostly up to about 92 µM; nearly all actives have a fitted effect of over 30% in size. Summed up:
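Fluorescence read-out of live-cell protease activity (CellTiter-Fluor) after 1 hr with reagent. This was measured in the same wells as the caspase-3/7 luminescence, on HepG2 cells exposed to DMSO-dissolved compounds for 16 hr at 37 C.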

Test [15] deals with Nuclear receptor subfamily 1 group I member 2 (Homo sapiens) (UniProt O75469). Nature of the test: Human pregnane X receptor (PXR) small molecule agonists, qHTS assay (AID 1346982). Note: nearly all actives have a fitted effect of over 35% in size. Note: potency is the fitted concentration of half-maximal effect. The procedure, abridged:
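HepG2 PXR-Luc reporter line, 5% charcoal-stripped FBS; 5 hr pre-incubation, compound (DMSO) 24 hr at 37 C/5% CO2; ONE-Glo 30 min RT; luminescence read-out.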

For test [16], the target named is Cytochrome P450 2D6 (Homo sapiens) (UniProt P10635). Nature of the test: Cytochrome P450 Family 2 Subfamily D Member 6 (CYP2D6) small molecule antagonists: luciferase reporter qHTS assay (AID 1671196). Note: series mostly up to about 120 µM; nearly all actives have a fitted effect of over 50% in size. Summed up:
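Luminogenic proluciferin substrate, CYP2D6 enzyme; 10 min RT preincubation with compound, NADPH regeneration system added, 1 h RT. Stop/detection reagent, 20 min RT, luminescence read (RLU). Signal proportional to CYP activity.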

Test [17] can be described thus: qHTS assay to identify small molecule antagonists of the progesterone receptor (PR) signaling pathway - cell viability counter screen (AID 1346798). Note: series mostly up to about 92 µM; nearly all actives have a fitted effect of over 50% in size. The procedure, abridged:
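PR-UAS-bla HEK293T cells in medium with 2% charcoal-stripped FBS were treated with compounds plus R5020 for 16 hr at 37C. Cell viability was then read by CellTiter-Glo luminescence after 30 min at room temperature in the same wells.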

The target of test [18] is Nuclear receptor subfamily 1 group I member 2 (Rattus norvegicus) (UniProt Q9R1A7). Kind of test: Rat pregnane X receptor (rPXR) activation by small molecules, qHTS assay (AID 1346983). Note: nearly all actives have a fitted effect of over 20% in size. Conditions: rPXR luciferase reporter cells, One-Glo luminescence, 24 h; active compounds read high. The procedure, abridged:
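Luminescent readout (One-Glo luciferase, 30 min room temperature) followed 24 hr compound treatment at 37 C of rPXR cells plated 2,000 per well and preincubated 5hr; qHTS format with compounds delivered in DMSO.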

Test [19] concerns the target Nuclear receptor subfamily 1 group I member 2 (Homo sapiens) (UniProt O75469). Kind of test: CYP3A4 induction through human pregnane X receptor (PXR) by small molecules, qHTS assay (AID 1346984). Note: nearly all actives have a fitted effect of over 40% in size. Summed up: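 HepG2-derived DPX-2 line carrying PXR plus a CYP3A4-promoter luciferase reporter; cells plated 5 hr, compound-exposed 24 hr at 37C. CYP3A4 activity probed with 3uM (final) Luciferin-IPA for 3hr, then luciferase read after One-Glo.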

Test [20] shares this target. Kind of test: Human pregnane X receptor (PXR) activation by small molecules, qHTS assay (AID 1346985). Note: nearly all actives have a fitted effect of over 40% in size. Summed up:
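DPX-2 cells (HepG2 co-transfected with a PXR response element and a CYP3A4-promoter luciferase construct) were seeded at 2,000 per well, rested 5 hr at 37C, then exposed to DMSO-dissolved compounds for 24 hr. Activation was read as luciferase luminescence.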
% is set by controls: 0 for no effect and ±100 for the full control effect.

Progesterone receptor (Homo sapiens), sequence (P06401 whole entry, looked up): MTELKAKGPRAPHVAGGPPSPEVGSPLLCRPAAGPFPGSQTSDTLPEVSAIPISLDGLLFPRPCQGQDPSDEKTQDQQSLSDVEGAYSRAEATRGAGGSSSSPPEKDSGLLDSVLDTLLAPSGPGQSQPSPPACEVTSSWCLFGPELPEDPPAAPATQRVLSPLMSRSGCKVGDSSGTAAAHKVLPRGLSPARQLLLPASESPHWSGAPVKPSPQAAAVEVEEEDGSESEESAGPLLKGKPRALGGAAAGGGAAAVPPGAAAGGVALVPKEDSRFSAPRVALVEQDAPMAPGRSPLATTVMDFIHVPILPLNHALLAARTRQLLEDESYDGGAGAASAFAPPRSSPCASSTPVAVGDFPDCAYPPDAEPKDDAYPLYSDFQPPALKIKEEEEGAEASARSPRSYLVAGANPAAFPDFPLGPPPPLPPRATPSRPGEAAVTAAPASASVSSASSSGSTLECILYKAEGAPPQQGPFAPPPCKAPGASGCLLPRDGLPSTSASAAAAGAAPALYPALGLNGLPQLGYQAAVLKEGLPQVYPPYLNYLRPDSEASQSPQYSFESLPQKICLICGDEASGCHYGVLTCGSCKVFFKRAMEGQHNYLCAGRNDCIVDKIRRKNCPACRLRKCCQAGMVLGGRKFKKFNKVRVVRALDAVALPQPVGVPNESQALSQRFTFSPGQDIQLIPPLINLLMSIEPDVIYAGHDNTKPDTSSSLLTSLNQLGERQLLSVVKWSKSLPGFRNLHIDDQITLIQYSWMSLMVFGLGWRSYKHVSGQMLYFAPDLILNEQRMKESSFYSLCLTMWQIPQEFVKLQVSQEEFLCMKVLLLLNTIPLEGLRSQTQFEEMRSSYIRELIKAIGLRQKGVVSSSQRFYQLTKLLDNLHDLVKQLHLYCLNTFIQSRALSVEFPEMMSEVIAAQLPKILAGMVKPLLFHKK
Nuclear receptor subfamily 1 group I member 2 (Homo sapiens), sequence (O75469 whole entry, looked up): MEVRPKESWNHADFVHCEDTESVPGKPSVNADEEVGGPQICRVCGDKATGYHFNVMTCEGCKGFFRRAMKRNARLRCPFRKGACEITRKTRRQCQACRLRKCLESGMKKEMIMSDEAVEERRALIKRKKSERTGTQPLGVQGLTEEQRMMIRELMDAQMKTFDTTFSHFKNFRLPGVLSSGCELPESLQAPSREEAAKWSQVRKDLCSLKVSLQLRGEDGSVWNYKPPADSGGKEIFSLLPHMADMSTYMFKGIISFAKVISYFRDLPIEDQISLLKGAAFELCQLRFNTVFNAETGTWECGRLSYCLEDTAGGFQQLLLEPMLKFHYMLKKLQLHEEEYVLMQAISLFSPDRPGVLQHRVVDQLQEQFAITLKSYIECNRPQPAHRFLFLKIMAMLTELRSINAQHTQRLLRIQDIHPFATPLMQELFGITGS
Cytochrome P450 2D6 (Homo sapiens), sequence (P10635 whole entry, looked up): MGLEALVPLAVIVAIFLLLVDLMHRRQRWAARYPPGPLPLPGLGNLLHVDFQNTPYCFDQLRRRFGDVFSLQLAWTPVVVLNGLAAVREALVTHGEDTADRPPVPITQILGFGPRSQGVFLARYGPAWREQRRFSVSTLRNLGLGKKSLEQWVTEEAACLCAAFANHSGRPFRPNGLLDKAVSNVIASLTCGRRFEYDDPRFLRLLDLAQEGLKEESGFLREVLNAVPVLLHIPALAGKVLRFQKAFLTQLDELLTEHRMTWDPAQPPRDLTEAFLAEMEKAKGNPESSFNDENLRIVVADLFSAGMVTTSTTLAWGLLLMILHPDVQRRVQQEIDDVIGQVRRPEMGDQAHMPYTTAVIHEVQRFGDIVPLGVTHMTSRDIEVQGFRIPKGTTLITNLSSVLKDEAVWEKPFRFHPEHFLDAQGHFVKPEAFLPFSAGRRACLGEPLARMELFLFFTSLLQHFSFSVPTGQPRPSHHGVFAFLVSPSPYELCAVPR
Nuclear receptor subfamily 1 group I member 2 (Rattus norvegicus), sequence (Q9R1A7 whole entry, looked up): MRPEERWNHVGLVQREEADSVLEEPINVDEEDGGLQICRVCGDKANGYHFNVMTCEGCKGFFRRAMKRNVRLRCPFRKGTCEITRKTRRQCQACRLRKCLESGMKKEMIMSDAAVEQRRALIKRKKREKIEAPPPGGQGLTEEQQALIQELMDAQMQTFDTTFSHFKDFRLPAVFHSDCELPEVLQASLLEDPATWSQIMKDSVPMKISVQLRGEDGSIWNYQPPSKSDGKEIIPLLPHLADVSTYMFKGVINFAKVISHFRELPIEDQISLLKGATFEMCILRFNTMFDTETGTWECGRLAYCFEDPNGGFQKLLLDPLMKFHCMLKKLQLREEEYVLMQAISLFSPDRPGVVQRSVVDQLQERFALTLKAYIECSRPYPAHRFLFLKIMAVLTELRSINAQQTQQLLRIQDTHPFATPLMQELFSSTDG

As to `CCCCCC(=O)O`, the Potency entry in [1], in test [2], in test [3], in test [10], in test [11] and in [12] was “inactive” throughout. For the same compound, the Potency entry in test [14], in test [15] and in [16] was “inactive” each time. The outcome in test [4], in test [5], in [6], in test [7], in [8] and in test [9] was inactive. The compound was called inactive in test [13].
On to `CC(C)(C)c1cc(Cc2cc(C(C)(C)C)c(O)c(C(C)(C)C)c2)cc(C(C)(C)C)c1O`, for which the Potency result in test [1], in test [2], in [3], in test [10], in [11] and in [12] was “inactive” throughout. In addition, the Potency entry in test [14], in [15] and in test [16] was “inactive” each time. The compound was classed as inactive in test [17], in test [4], in [5], in [6], in test [7] and in test [9]. Moreover, the compound was classed as inactive in [13].
As for `CCCCOC(=O)c1ccc(N)cc1`, the Potency result in test [1], in test [2], in [10], in [12] and in [14] was “inactive” throughout. The compound was classed as inactive in [17], in [4], in test [5], in [6], in test [7] and in test [8]. The result in [9] and in test [13] was inactive. Besides, the Potency in test [15] is 53.8 µM (active) and 23.7 µM (active).
As to `O=C(O)c1ccccc1C(=O)O`, the Potency result in test [1], in test [2], in [10], in test [11], in test [12] and in [14] was “inactive” throughout. In addition, in test [16], the Potency result is “inactive”. Further, the outcome in test [5], in test [6], in [7] and in test [13] was inactive.
In the case of `CC(C)(Oc1ccc(CCNC(=O)c2ccc(Cl)cc2)cc1)C(=O)O`, the Potency entry in test [1], in [2], in test [10], in [11], in test [12] and in [14] was “inactive” throughout. Further, the Potency result in [15], in [19] and in test [16] was “inactive” each time. The outcome in [17], in [4], in [5], in [6], in [7] and in test [8] was inactive. Moreover, the call in [9], in [13] and in test [20] was inactive. Besides, the max activation in test [18] is -0.19%.
`CC(C)(C#N)c1cc(Cn2cncn2)cc(C(C)(C)C#N)c1`: the Potency entry in [1], in test [2], in test [10], in test [12], in [14] and in test [16] was “inactive” throughout. The result in [4], in test [5], in test [6], in test [7] and in [13] was inactive. In addition, the max activation in test [18] was 0.273%.
On to `COCCOC(=O)c1ccccc1C(=O)OCCOC`, for which the Potency result in test [1], in test [2], in [10], in test [12], in [14] and in test [15] was “inactive” each time. The Potency result in test [16] was “inactive”. Also, the compound was called inactive in test [17], in test [4], in test [5], in test [7], in test [8] and in [9]. Moreover, the result in test [13] was inactive.
As to `CCNc1ccccc1`, the Potency entry in test [1], in test [2], in test [10], in test [11], in [12] and in test [14] was “inactive” each time. The Potency entry in test [15] and in [16] was “inactive” in each case. Further, the compound was called inactive in test [5], in test [6], in test [7] and in [13].
In the case of `CCCCC(C=O)CC` (stereo not drawn), the Potency result in [2], in [3], in [10], in [11], in test [12] and in test [14] was “inactive” in each case. Moreover, in test [16], the Potency result was “inactive”. In addition, the compound was classed as inactive in test [17], in [4], in [5], in [6], in [7] and in test [9]. In addition, the compound was called inactive in test [13].
